Assay results reported in PubChem BioAssay (NCI).
The panel holds about 83,000 compounds, 20% with a hit somewhere; the sample as a whole holds those more often.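 A percent growth of 40 corresponds to 60% growth inhibition; 0 means no net growth; -100 means all cells died. Active threshold: below 10.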 Values without a mark were called inactive. Activity calls are given as the source filed them.

Experiments:
Experiment in all cases: NCI-60 one-dose screen, 48 h (100 = growth as untreated, 0 = no growth, -100 = all killed)
Settings in all cases: 10 µM unless noted
NCI-H23 lung = system: NCI-H23 lung
NCI-H226 lung = system: NCI-H226 lung
NCI-H322M lung = system: NCI-H322M lung
HOP-62 NSCLC = system: HOP-62 NSCLC
NCI-H460 lung = system: NCI-H460 lung
HOP-92 NSCLC = system: HOP-92 NSCLC
NCI-H522 lung = system: NCI-H522 lung
A549/ATCC NSCLC = system: A549/ATCC NSCLC
786-0 renal = system: 786-0 renal
COLO 205 colon = system: COLO 205 colon
DU-145 prostate = system: DU-145 prostate
K-562 leukemia = system: K-562 leukemia
MALME-3M melanoma = system: MALME-3M melanoma
MDA-MB-231 breast = system: MDA-MB-231 breast
RXF 393 renal = system: RXF 393 renal
SF-268 CNS = system: SF-268 CNS
SF-295 CNS = system: SF-295 CNS
SF-539 CNS = system: SF-539 CNS
UACC-257 melanoma = system: UACC-257 melanoma
M14 melanoma = system: M14 melanoma

SMILES	growth (NCI-H23 lung)	growth (NCI-H226 lung)	growth (NCI-H322M lung)	growth (HOP-62 NSCLC)	growth (NCI-H460 lung)	growth (HOP-92 NSCLC)	growth (NCI-H522 lung)	growth (A549/ATCC NSCLC)	growth (786-0 renal)	growth (COLO 205 colon)	growth (DU-145 prostate)	growth (K-562 leukemia)	growth (MALME-3M melanoma)	growth (MDA-MB-231 breast)	growth (RXF 393 renal)	growth (SF-268 CNS)	growth (SF-295 CNS)	growth (SF-539 CNS)	growth (UACC-257 melanoma)	growth (M14 melanoma)
O=C1/C(=C2\SC(=S)N(C3CC3)C2=O)SC(=S)N1C1CC1	96.7%	95.5%	95.6%	99.3%	103%	98.9%	91.9%	98.1%	98.6%	117%	105%	103%	99.2%	101%	97.3%	95.1%	98.6%	103%	94.9%	96.3%
O=S1(=O)C=C(c2ccccc2)C(c2ccccc2)=C1	60.1%	44.7%	90.8%	54.3%	36.5%	-1.68% (active)	-70.7% (active)	70.9%	3.9% (active)	-88.5% (active)	9.89% (active)	4.11% (active)	-32.6% (active)	11%	-86.8% (active)	3.46% (active)	73.5%	9.24% (active)	2.35% (active)	12.1%
O=C(Nc1cc(Cl)ccc1O)c1cccc(Nc2ccnc(C(F)(F)F)c2)c1	11.6%	54.2%	59.1%	64.8%	30.5%	53.6%	30.6%	37.1%	49.3%	90.9%	54.9%	7.05% (active)	53.1%	34.1%	65.8%	55.2%	2.92% (active)	48.1%	32.3%	38.5%
O=S(=O)(NCCNc1nccc(-c2c(-c3ccc(F)c(O)c3)nc3sccn23)n1)c1ccc(F)cc1	36.6%	83.6%	47.6%	48.3%	21.9%	33.6%	28.5%	26.9%	38.1%	26.2%	34.4%	14.7%	5.92% (active)	25.5%	-4.56% (active)	37.3%	53.4%	44.3%	32.1%	15.5%
Cc1cccc[n+]1C1c2ccccc2-c2ccccc21	103%	96.1%	107%	70.5%	106%	68.9%	57.9%	78.8%	90.7%	75.3%	110%	86.6%	99.3%	98.5%	102%	94.4%	99.1%	92.7%	90.3%	93.7%
COc1cnc2c(c1)C(=O)c1c-2n(CCCCl)c(=O)c2ccncc12	58%	69.5%	78.4%	58.2%	18.6%	110%	26.7%	69.3%	83.6%	19.7%	76%	38.7%	103%	81.4%	81%	57.6%	36.6%	56.1%	70%	67.5%
CCN1CCN(CC(=O)Nc2ccc(-c3cn4c(n3)sc3cc(Oc5ccnc(C(=O)NC)c5)ccc34)cc2)CC1	97.1%	105%	75.9%	66.1%	48.7%	54.6%	83.7%	78.2%	75.3%	51.8%	105%	-11.1% (active)	87.7%	85.1%	69.2%	87.2%	65.4%	65.4%	96.2%	73.8%
Cc1ccc(-c2csc(NC(=O)c3ccccc3CN3C(=O)c4ccccc4C3=O)n2)cc1	93.3%	92%	95.1%	99.1%	109%	89.6%	82.1%	86.4%	95.8%	103%	96.5%	100%	93.7%	93.2%	89.8%	86.6%	95.6%	98.4%	92.4%	106%
